{"source": "PubChem BioAssay AID1159580", "about": "(chemical genetic matrix, 2015)", "assay": "chemical genetic growth profiling, strain panel (AID 1159580);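 further: tested at 20 µM; growth read once vehicle control cultures reached saturation at 30 °C; 1 = growth at the plate median or of vehicle wells; lower values mean less growth of the strain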", "settings": "S. cerevisiae deletion strains, growth OD", "note": "The whole screen tested about 5,500 compounds, of which about 2,000 (36%) were called active. About 18% were inconclusive and are not listed. The list shows a part of the results. Values without a mark were called inactive. No stated cut-off is given here; in the data, active means normalized growth mostly below about 0.91 (no sharp cut-off); inconclusive means no clear call, values can overlap the other calls; inactive means mostly above about 0.92.", "data": [{"smiles": "CC(=O)SCC[N+](C)(C)C", "values": [{"measurement": "normalized growth", "setting": "locus YAL040C, strain CLN3, hits give low values", "value": "1.12 [resistant] (active)"}, {"measurement": "normalized growth", "setting": "locus YER002W, strain NOP16, hits give low values", "value": 1.04}, {"measurement": "normalized growth", "setting": "locus YNL175C, strain NOP13, hits give low values", "value": 1.02}, {"measurement": "normalized growth", "setting": "locus YNL197C, strain WHI3, hits give low values", "value": 1.02}, {"measurement": "normalized growth", "setting": "locus YNL224C, strain SQS1, hits give low values", "value": 0.972}, {"measurement": "normalized growth", "setting": "locus YOR083W, strain WHI5 (second series), hits give low values", "value": 0.982}, {"measurement": "normalized growth", "setting": "locus YPL055C, strain LGE1, hits give low values", "value": 1.01}]}]}
